Measured values published in publication PMC11062922 (Nature Chemical Biology, 2023).
Where two headings read alike, the source gives them in different places.

What was measured:
Parameters in all cases: species or system human, MV4-11 + K-562 + COLO205 + SK-N-BE2 + OVCAR-8
ACVR1B = details: read-out: apparent Kd, n = 1
CSNK1A1 = details: read-out: apparent Kd, n = 1
CSNK1D = details: read-out: apparent Kd, n = 1
CSNK1E = details: read-out: apparent Kd, n = 1
MAP2K4 = details: read-out: apparent Kd; compound concentrations:100 nM and 1000 nM (sheet 'Samples'); n = 1
ADCK3 = details: read-out: apparent Kd, n = 1
ACVR1 = details: read-out: apparent Kd, compound concentrations: 100 nM and 1000 nM (sheet 'Samples'), n = 1
ACVR2B = details: read-out: apparent Kd, compound concentrations: 100 nM and 1000 nM (sheet 'Samples'), n = 1
RET = details: read-out: apparent Kd, compound concentrations: 100 nM and 1000 nM (sheet 'Samples'), n = 1
RIPK2 = details: read-out: apparent Kd, n = 1
RIPK3 = details: read-out: apparent Kd, compound concentrations: 100 nM and 1000 nM (sheet 'Samples'), n = 1
TGFBR1 = details: read-out: apparent Kd, compound concentrations: 100 nM and 1000 nM (sheet 'Samples'), n = 1
CIT = details: read-out: apparent Kd, n = 1
MAP4K2 = details: read-out: apparent Kd; compound concentrations:100 nM and 1000 nM (sheet 'Samples'); n = 1
MAPK14 = details: read-out: apparent Kd, n = 1
PKN3 = details: read-out: apparent Kd, n = 1
PRKD2 = details: read-out: apparent Kd, n = 1
PRKD3 = details: read-out: apparent Kd; compound concentrations:100 nM and 1000 nM (sheet 'Samples'); n = 1
TESK2 = details: read-out: apparent Kd; compound concentrations:100 nM and 1000 nM (sheet 'Samples'); n = 1
TGFBR2 = details: read-out: apparent Kd, n = 1
BCR = details: read-out: apparent Kd; compound concentrations: 100 nM and 1000 nM (sheet 'Samples'), CATDS: 2.1537689296735201E-2; n = 1
BMPR1B = details: read-out: apparent Kd; compound concentrations: 100 nM and 1000 nM (sheet 'Samples'), CATDS: 2.4616373356857599E-2; n = 1
BRAF = details: read-out: apparent Kd; compound concentrations: 100 nM and 1000 nM (sheet 'Samples'), CATDS: 1.9586867815954801E-2; n = 1
BUB1 = details: read-out: apparent Kd; compound concentrations: 100 nM and 1000 nM (sheet 'Samples'), CATDS: 2.2537896529622702E-2; n = 1
EPHA1 = details: read-out: apparent Kd; compound concentrations: 100 nM and 1000 nM (sheet 'Samples'), CATDS: 3.1864310867846697E-2; n = 1
FRK = details: read-out: apparent Kd; compound concentrations: 100 nM and 1000 nM (sheet 'Samples'), CATDS: 4.4669706945154999E-2; n = 1
FYN = details: read-out: apparent Kd; compound concentrations: 100 nM and 1000 nM (sheet 'Samples'), CATDS: 2.2205933689287499E-2; n = 1
MAPK9 = details: read-out: apparent Kd; compound concentrations: 100 nM and 1000 nM (sheet 'Samples'), CATDS: 1.8300020860960699E-2; n = 1
MAPKAPK2 = details: read-out: apparent Kd; compound concentrations: 100 nM and 1000 nM (sheet 'Samples'), CATDS: 2.4524702318677E-2; n = 1
PRKCI = details: read-out: apparent Kd; compound concentrations: 100 nM and 1000 nM (sheet 'Samples'), CATDS: 3.04574994167322E-2; n = 1
PTK6 = details: read-out: apparent Kd; compound concentrations: 100 nM and 1000 nM (sheet 'Samples'), CATDS: 3.9660106147075401E-2; n = 1
RPS6KB1 = details: read-out: apparent Kd; compound concentrations: 100 nM and 1000 nM (sheet 'Samples'), CATDS: 1.9963914199749098E-2; n = 1
SIK2 = details: read-out: apparent Kd; compound concentrations: 100 nM and 1000 nM (sheet 'Samples'), CATDS: 2.1322969574131299E-2; n = 1
SIK3 = details: read-out: apparent Kd; compound concentrations: 100 nM and 1000 nM (sheet 'Samples'), CATDS: 2.2436255384138602E-2; n = 1
SLK = details: read-out: apparent Kd; compound concentrations: 100 nM and 1000 nM (sheet 'Samples'), CATDS: 3.1142117408046201E-2; n = 1
STK10 = details: read-out: apparent Kd; compound concentrations: 100 nM and 1000 nM (sheet 'Samples'), CATDS: 2.2718990110139101E-2; n = 1
TNIK = details: read-out: apparent Kd; compound concentrations: 100 nM and 1000 nM (sheet 'Samples'), CATDS: 1.9385936597074001E-2; n = 1
[1] = compound concentrations:100 nM and 1000 nM (sheet 'Samples')

Cl.c1ccc(-c2nc3n(c2-c2ccc4c(c2)OCO4)CCC3)nc1 [SB-400868-A]
potency estimated from few doses (ACVR1B; [1]): 87 nM
potency estimated from few doses (CSNK1A1; [1]): 369 nM
potency estimated from few doses (CSNK1D; [1]): 150 nM
potency estimated from few doses (CSNK1E; [1]): 262 nM
potency estimated from few doses (MAP2K4): 1900 nM

COc1ccc2cc(-c3c(-c4ccncc4)nc(-c4ccc(S(C)(=O)=O)cc4C)n3C)ccc2c1 [SB-633825]
potency estimated from few doses (ACVR1B; [1]): 686 nM
potency estimated from few doses (ADCK3; [1]): 803 nM

Cl.c1ccc(-c2ccc3c(Nc4ccc5[nH]ncc5c4)ccnc3c2)nc1 [GW440137A]
potency estimated from few doses (ACVR1B; compound concentrations: 100 nM and 1000 nM (sheet 'Samples'), CATDS: 0.112387102296717): 766 nM
potency estimated from few doses (ACVR1; CATDS: 0.106513578189519): 904 nM
potency estimated from few doses (ACVR2B; CATDS: 0.67382048852526699): 11.9 nM
potency estimated from few doses (ADCK3; compound concentrations: 100 nM and 1000 nM (sheet 'Samples'), CATDS: 9.7735008507333701E-2): 1200 nM
potency estimated from few doses (RET; CATDS: 0.12802615197662401): 525 nM
potency estimated from few doses (RIPK2; compound concentrations: 100 nM and 1000 nM (sheet 'Samples'), CATDS: 0.29852587031983902): 58.9 nM
potency estimated from few doses (RIPK3; CATDS: 9.0295884260328696E-2): 1600 nM
potency estimated from few doses (TGFBR1; CATDS: 8.5016049032497404E-2): 2060 nM

Cc1cccc(-c2nc(Nc3ccncc3)c3ccccc3n2)n1 [GW855857X]
potency estimated from few doses (ACVR1B; [1]): 0.502 nM
potency estimated from few doses (CIT; [1]): 1120 nM
potency estimated from few doses (CSNK1D; [1]): 897 nM
potency estimated from few doses (CSNK1E; [1]): 1190 nM
potency estimated from few doses (MAP4K2): 1630 nM
potency estimated from few doses (MAPK14; [1]): 1470 nM
potency estimated from few doses (PKN3; [1]): 75.5 nM
potency estimated from few doses (PRKD2; [1]): 3.39 nM
potency estimated from few doses (PRKD3): 6.73 nM
potency estimated from few doses (RIPK2; [1]): 590 nM
potency estimated from few doses (TESK2): 1340 nM
potency estimated from few doses (TGFBR2; [1]): 855 nM

CC(C)(CN)c1nc(-c2ccc(Cl)c(O)c2)c(-c2ccncc2)[nH]1.O=C(O)C(F)(F)F [SB-477794-AAA]
potency estimated from few doses (ACVR1B; compound concentrations: 100 nM and 1000 nM (sheet 'Samples'), CATDS: 5.2307110654739801E-2): 55.4 nM
potency estimated from few doses (ACVR1; CATDS: 1.9559764953072701E-2): 1330 nM
potency estimated from few doses (ACVR2B; CATDS: 2.6273503134627601E-2): 388 nM
potency estimated from few doses (BCR): 833 nM
potency estimated from few doses (BMPR1B): 488 nM
potency estimated from few doses (BRAF): 1320 nM
potency estimated from few doses (BUB1): 687 nM
potency estimated from few doses (CIT; compound concentrations: 100 nM and 1000 nM (sheet 'Samples'), CATDS: 2.75730146177765E-2): 330 nM
potency estimated from few doses (CSNK1A1; compound concentrations: 100 nM and 1000 nM (sheet 'Samples'), CATDS: 2.3707563911338599E-2): 562 nM
potency estimated from few doses (CSNK1D; compound concentrations: 100 nM and 1000 nM (sheet 'Samples'), CATDS: 4.2810001426460499E-2): 92.5 nM
potency estimated from few doses (CSNK1E; compound concentrations: 100 nM and 1000 nM (sheet 'Samples'), CATDS: 3.2440470018423401E-2): 199 nM
potency estimated from few doses (EPHA1): 210 nM
potency estimated from few doses (FRK): 82.8 nM
potency estimated from few doses (FYN): 730 nM
potency estimated from few doses (MAPK14; compound concentrations: 100 nM and 1000 nM (sheet 'Samples'), CATDS: 3.89835717032921E-2): 119 nM
potency estimated from few doses (MAPK9): 2000 nM
potency estimated from few doses (MAPKAPK2): 495 nM
potency estimated from few doses (PKN3; compound concentrations: 100 nM and 1000 nM (sheet 'Samples'), CATDS: 0.20654584562915099): 2.21 nM
potency estimated from few doses (PRKCI): 241 nM
potency estimated from few doses (PRKD2; compound concentrations: 100 nM and 1000 nM (sheet 'Samples'), CATDS: 2.0032181023514398E-2): 1170 nM
potency estimated from few doses (PTK6): 113 nM
potency estimated from few doses (RET; CATDS: 0.10726511440353401): 9.97 nM
potency estimated from few doses (RIPK2; compound concentrations: 100 nM and 1000 nM (sheet 'Samples'), CATDS: 0.143338451264474): 5.13 nM
potency estimated from few doses (RIPK3; CATDS: 5.5820006344930999E-2): 47.1 nM
potency estimated from few doses (RPS6KB1): 1200 nM
potency estimated from few doses (SIK2): 871 nM
potency estimated from few doses (SIK3): 699 nM
potency estimated from few doses (SLK): 225 nM
potency estimated from few doses (STK10): 665 nM
potency estimated from few doses (TGFBR1; CATDS: 5.82262421070339E-2): 42.5 nM
potency estimated from few doses (TGFBR2; compound concentrations: 100 nM and 1000 nM (sheet 'Samples'), CATDS: 8.8931452038097006E-2): 15.4 nM
potency estimated from few doses (TNIK): 1400 nM
